Results filed as inconclusive are left out. Calls of active or inactive are those of the source. The calls were made as follows, unless noted: active = hit-call score of the fitted dose curve at least 0.9, where 1 is the maximum; inactive = score below 0.9.
Assays:
[1] = ATG_NFI_CIS: Attagene CIS-FACTORIAL HepG2 Assay for human Nuclear Factor I (NFI) (AID 2282989); details: HepG2 cis-regulatory reporter, NFI response element transcription; actives raise or lower the signal
Procedure, shortened: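 HepG2 cells transiently transfected with cis-element-driven multiplexed reporter transcription units, dosed for 24 h. Reporter mRNA quantified by RT-PCR, fluorescent labelling, HpaI digestion and capillary electrophoresis; bidirectional fit versus DMSO baseline.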

[2] = biological target: Myc proto-oncogene protein (Homo sapiens) (UniProt P01106); experiment: ATG_Myc_CIS: Attagene CIS-FACTORIAL HepG2 Assay for human Myelocytomatosis (Myc) Proto-Oncogene Transcription Factor (AID 2282990); details: HepG2, Attagene cis-reporter transcription factor activity; actives raise or lower the signal
Procedure, shortened: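 Fluorescence intensity of reporter-specific cDNA fragments, separated by capillary electrophoresis, gives the signal. Transfected HepG2 cells carrying cis-promoter reporter constructs are incubated with compound for 24 h; DMSO serves as baseline.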

[3] = ATG_NRF2_ARE_CIS: Attagene CIS-FACTORIAL HepG2 Assay for human Nuclear Factor Erythroid 2 Related Factor 2 (NFR2) response to Antioxidant Response Elements (ARE) (AID 2282992); details: HepG2 Attagene ARE/NRF2 reporter, transcription factor activity; actives raise or lower the signal;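 as to AC50: reporter mRNA level measured by RT-PCR and capillary electrophoresis fluorescence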
Procedure, shortened: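 Readout: reporter mRNA quantified by RT-PCR plus FAM-labelled primer extension, HpaI digestion and capillary electrophoresis, 24 h after dosing transfected HepG2 cells. Gain or loss of signal is fitted bidirectionally against DMSO baseline.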

[4] = ATG_Oct_MLP_CIS: Attagene CIS-FACTORIAL HepG2 Assay for human Octamer-Binding Transcription Factor (Oct) (AID 2282993); details: HepG2 Attagene cis-factorial Oct reporter, mRNA; actives raise or lower the signal
Procedure, shortened: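 HepG2 cells transiently transfected with cis-promoter-driven multiplexed reporter transcription units, dosed for 24 h. Reporter mRNA quantified by RT-PCR, fluorescent labelling, HpaI digestion and capillary electrophoresis; bidirectional fits versus DMSO baseline.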

[5] = biological target: human Peroxisome Proliferator-activated Receptor alpha (PPARa), PPARA (gene 5465) (UniProt Q07869); experiment: ATG_PPARa_TRANS: Attagene TRANS-FACTORIAL HepG2 Assay for human Peroxisome Proliferator-activated Receptor alpha (PPARa) (AID 2283001; active = hit-call score of the fitted dose curve at least 0.9, where 1 is the maximum;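 as to AC50: potency for gain of reporter signal over DMSO so agonist or activator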)
Procedure, shortened: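 HepG2, transient MRTU transfection, 24 h treatment. RT-PCR → FAM labelling → capillary electrophoresis. Fit vs DMSO, positive direction.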

[6] = ATG_NF_kB_CIS: Attagene CIS-FACTORIAL HepG2 Assay for human Nuclear Factor Kappa B (NF-kB) (AID 2282991); details: HepG2 Attagene cis-factorial NF-kB reporter mRNA; actives raise or lower the signal
Procedure, shortened: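 HepG2 cells transfected with cis-promoter-driven reporter units, so endogenous transcription factor activity is measured. Reporter mRNA quantified 24 h after dosing by RT-PCR and capillary electrophoresis, with bidirectional fitting against DMSO.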

[7] = biological target: Cellular tumor antigen p53 (Homo sapiens) (UniProt P04637); experiment: ATG_p53_CIS: Attagene CIS-FACTORIAL HepG2 Assay for human p53 Transcription Factor (AID 2282994); details: HepG2 p53 cis-element reporter, Attagene mRNA; actives raise or lower the signal
Procedure, shortened: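 Read-out: reporter mRNA by RT-PCR plus capillary electrophoresis with fluorescence detection. Human HepG2 liver cells carried transfected multi-reporter cis-element constructs, dosed 24 h. Gain or loss of signal fitted bidirectionally against DMSO control.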

[8] = BSK_3C_TissueFactor: BioMAP Diversity Plus: 3C Assay for Tissue Factor Biomarker Activity (AID 2282997); details: BioMAP 3C HUVEC, tissue factor biomarker readout; actives raise or lower the signal
Procedure, shortened: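 In this endothelial system, HUVEC are treated for 24 h and Tissue Factor is assessed by ELISA, normalised to DMSO.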

[9] = BSK_3C_uPAR: BioMAP Diversity Plus: 3C Assay for Urokinase-type plasminogen activator receptor (uPAR) Biomarker Activity (AID 2282998); details: BioMAP 3C HUVEC, uPAR biomarker ELISA; actives raise or lower the signal
Procedure, shortened: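 Human umbilical vein endothelial primary cells were exposed to test chemical for 24 h. Cell-surface uPAR was then quantified by ELISA, and responses were fitted bidirectionally against DMSO as negative control and baseline.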

[10] = BSK_4H_Eotaxin3: BioMAP Diversity Plus: 4H Assay for Eotaxin 3 Biomarker Activity (AID 2283000); details: primary human endothelial cells (HUVEC); actives raise or lower the signal
Procedure, shortened: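 ELISA quantitation of CCL26 (Eotaxin-3) protein from chemically dosed human vascular endothelial cells at 24 h; increases and decreases both scored relative to DMSO-treated baseline.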

Measured: AC50

Sequence of human Peroxisome Proliferator-activated Receptor alpha (PPARa), PPARA (gene 5465) (Q07869 whole entry, looked up): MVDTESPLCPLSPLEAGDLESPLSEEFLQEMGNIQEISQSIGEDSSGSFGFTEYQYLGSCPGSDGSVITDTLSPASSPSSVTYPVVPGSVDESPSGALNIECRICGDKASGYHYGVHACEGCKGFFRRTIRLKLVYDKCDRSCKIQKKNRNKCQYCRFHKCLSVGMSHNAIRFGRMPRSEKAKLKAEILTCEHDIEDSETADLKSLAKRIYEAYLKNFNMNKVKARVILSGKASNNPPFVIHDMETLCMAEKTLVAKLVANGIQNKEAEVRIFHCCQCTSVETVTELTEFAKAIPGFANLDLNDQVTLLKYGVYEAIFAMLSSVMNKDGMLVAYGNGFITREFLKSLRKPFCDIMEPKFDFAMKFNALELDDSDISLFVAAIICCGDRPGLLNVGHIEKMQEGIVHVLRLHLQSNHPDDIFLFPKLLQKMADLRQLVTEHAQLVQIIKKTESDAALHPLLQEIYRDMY
Sequence of Cellular tumor antigen p53 (Homo sapiens) (P04637 whole entry, looked up): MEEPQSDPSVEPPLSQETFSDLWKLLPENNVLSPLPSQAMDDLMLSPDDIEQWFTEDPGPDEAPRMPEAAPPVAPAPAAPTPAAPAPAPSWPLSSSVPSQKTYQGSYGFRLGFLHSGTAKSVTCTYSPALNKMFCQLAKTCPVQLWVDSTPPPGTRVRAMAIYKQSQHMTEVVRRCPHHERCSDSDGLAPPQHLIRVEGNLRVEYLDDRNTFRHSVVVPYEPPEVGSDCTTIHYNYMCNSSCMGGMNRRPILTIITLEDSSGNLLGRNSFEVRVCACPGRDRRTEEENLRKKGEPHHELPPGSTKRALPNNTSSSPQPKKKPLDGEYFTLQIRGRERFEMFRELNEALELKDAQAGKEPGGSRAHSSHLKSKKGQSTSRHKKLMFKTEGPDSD
Sequence of Myc proto-oncogene protein (Homo sapiens) (P01106 whole entry, looked up, the tested form may be a part): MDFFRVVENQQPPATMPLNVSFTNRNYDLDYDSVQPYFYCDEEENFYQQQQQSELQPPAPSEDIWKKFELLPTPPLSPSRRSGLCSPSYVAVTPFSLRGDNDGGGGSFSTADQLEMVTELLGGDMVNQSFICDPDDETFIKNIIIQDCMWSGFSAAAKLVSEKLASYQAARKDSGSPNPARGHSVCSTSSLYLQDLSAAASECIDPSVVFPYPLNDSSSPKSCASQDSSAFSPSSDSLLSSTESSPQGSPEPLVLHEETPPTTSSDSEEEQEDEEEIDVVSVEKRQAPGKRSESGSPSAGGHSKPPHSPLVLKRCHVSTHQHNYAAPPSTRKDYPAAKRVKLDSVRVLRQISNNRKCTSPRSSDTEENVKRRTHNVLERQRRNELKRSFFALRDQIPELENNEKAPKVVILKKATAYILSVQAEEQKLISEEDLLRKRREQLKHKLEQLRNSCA

O=c1cc(-c2ccccc2)oc2ccccc12
active: [3] 4.03 µM | [4] 52.4 µM
inactive: [1] | [2] | [5]

Nc1ccc2cc3ccccc3cc2c1
active: [3] 47 µM
inactive: [1] | [2] | [4] | [5]

Oc1ccc(Cl)cc1Cc1cc(Cl)ccc1O
inactive: [6]
active: [1] 5.83 µM | [3] 2.75 µM | [4] 7.99 µM | [5] 6.86 µM

C[C@]12CCC(=O)C=C1CC[C@@H]1[C@@H]2C(=O)C[C@@]2(C)[C@H]1CC[C@]2(O)C(=O)CO
inactive: [1] | [6] | [3] | [4] | [7]

NC(=O)NNC(N)=O
inactive: [1] | [6] | [3] | [4] | [7] | [5]

O=C(O)Cc1c(Cl)ccc(Cl)c1Cl
inactive: [1] | [3] | [4] | [7]

[Cl][Nd]([Cl])[Cl]
inactive: [1] | [6] | [3] | [4] | [7] | [5]

CC(CC=O)CCCC(C)(C)O (stereo not given)
inactive: [1] | [6] | [3] | [4] | [5]

O=C1C=CC(=O)O1
inactive: [1] | [6] | [3] | [4] | [7] | [5]

CC(=O)[C@H]1[C@H](C#N)C[C@H]2[C@@H]3CC=C4C[C@@H](O)CC[C@]4(C)[C@H]3CC[C@@]21C
inactive: [1] | [6] | [3] | [4] | [7] | [5]

CC(=O)OCCC1CCCCC1
inactive: [1] | [6] | [3] | [4] | [7]

CC(C)c1ccc2c(C(C)C)cc(C(C)C)c(S(=O)(=O)O)c2c1
active: [3] 25.9 µM
inactive: [1] | [4] | [7] | [5]

COCCCOCCCOC
inactive: [1] | [6] | [3] | [4] | [5]

COC(=O)c1sccc1S(N)(=O)=O
inactive: [1] | [6] | [3] | [4] | [7] | [5]

CCCCNc1ccc(NCCCC)c2c1C(=O)c1ccccc1C2=O
active: [3] 1.47 µM
not listed: [2] | [5]
inactive: all other assays above

COc1ccc(NC(C)=O)cc1N
inactive: [1] | [6] | [3] | [4]

COC(=O)c1ccccc1OC
inactive: [1] | [2] | [3] | [4] | [5]

CC(C)COC(=O)C=Cc1ccccc1
inactive: [1] | [6] | [4] | [7] | [5]
active: [3] 18.4 µM

CC(C)(C)c1ccc(OC(=O)c2ccccc2O)cc1
inactive: [1] | [6] | [3] | [4] | [7] | [5]

O=[N+]([O-])C1(Br)COCOC1
active: [6] 51.7 µM | [7] 53.8 µM
inactive: [1] | [3] | [4] | [5]

COc1cc(NC(=O)CC(C)=O)c(OC)cc1Cl
inactive: [1] | [3] | [4] | [7] | [5]

CC(=O)Nc1nnc(S(N)(=O)=O)s1
inactive: [1] | [6] | [3] | [4] | [7]

C=C(C)C(=O)OCC(C)C
inactive: [1] | [6] | [3] | [4] | [7] | [5]

CCOC(=O)c1ccc(N(C)C)cc1
inactive: [1] | [2] | [3] | [4] | [5]

COc1c2ccoc2cc2oc(=O)ccc12
inactive: [1] | [3] | [4] | [7] | [5]

C=C1[C@H]2CC[C@@H]3[C@H]2C(C)(C)CCC[C@]13C
inactive: [1] | [3] | [4] | [7]

C=CC(C)(CCC=C(C)C)OC(=O)CC(C)C (stereo not given)
inactive: [1] | [4]
active: [3] 100 µM

C=CC(=O)OCCOC(=O)C=C
active: [4] 26.3 µM | [7] 48 µM
inactive: [1] | [3] | [5]

CCCCC(CC)COC(=O)c1ccccc1O (stereo not given)
active: [8] 1.8 µM | [9] 17.9 µM | [10] 15.2 µM
not listed: [2] | [5]
inactive: all other assays above

CC(C)C(=O)C(C)C
active: [3] 27.1 µM | [4] 29.2 µM
not listed: [2] | [5]
inactive: all other assays above

Cc1ccc(N)c([N+](=O)[O-])c1
inactive: [1] | [2] | [3] | [4] | [5]

O=[N+]([O-])c1ccc(CO)cc1
inactive: [1] | [6] | [3] | [4] | [7] | [5]

Cc1cc(C)c(C)c(O)c1
inactive: [1] | [6] | [3] | [4] | [7]

C=C(C)C(=O)OCCOc1ccccc1
inactive: [1] | [2] | [4] | [5]
active: [3] 67.1 µM

CC(=O)OC(C)C
inactive: [1] | [3] | [4] | [7]

CC(C)c1ccc2cc(C(C)C)ccc2c1
inactive: [1] | [6] | [4]
active: [3] 100 µM

O=S(=O)(Oc1ccc(Cl)cc1Cl)c1ccccc1
active: [3] 11.5 µM
inactive: [1] | [6] | [4]

C=C1C2CCC(C2)C1(C)C (stereo not given)
inactive: [1] | [6] | [3] | [4] | [7]

CCC(C)C=O (stereo not given)
inactive: [1] | [6] | [3] | [4] | [7] | [5]

Nc1ncn([C@@H]2O[C@H](CO)[C@@H](O)[C@H]2O)c(=O)n1
active: [4] 8.32 µM | [7] 2.1 µM
inactive: [1] | [6] | [3] | [5]

COC(=O)/C=C/C(C)=C\C=C\C(C)=C\C=C\C=C(C)\C=C\C=C(C)\C=C\C(=O)O
active: [3] 67.9 µM
inactive: [2] | [6] | [4] | [7] | [5]

C1=CCCC1
inactive: [2] | [6] | [3] | [4] | [7] | [5]

COC(=O)c1cc(Cl)ccc1[N+](=O)[O-]
inactive: [6] | [4] | [7]
active: [3] 48 µM

CC(C)(C)C(=O)CCc1ccc(Cl)cc1
inactive: [2] | [3] | [4]

CCC(Cc1ccccc1)(C(=O)c1ccc(N2CCOCC2)cc1)N(C)C (stereo not given)
inactive: [2] | [6] | [4] | [7]
active: [3] 37.2 µM

CC1OC1C1CCC2(C)OC2C1 (stereo not given)
active: [3] 100 µM
not listed: [1] | [5] | [6]
inactive: all other assays above

c1ccc2c(c1)ccc1ncccc12
active: [2] 26.7 µM | [3] 148 µM | [8] 8 µM | [9] 13.4 µM | [10] 20 µM
inactive: [4] | [5]

O=Nc1ccc(O)cc1
not listed: [1] | [6] | [7]
inactive: all other assays above

CCCCCCCCCCC=CC#N
active: [3] 114 µM | [5] 38 µM
inactive: [2] | [6] | [4] | [7]

CCCCCCCOC(=O)CCC
inactive: [2] | [6] | [3] | [4] | [5]

CCCCCCCC[N+](C)(CCCCCCCC)CCCCCCCC
inactive: [2] | [4] | [5]
active: [3] 1.59 µM

CC1=CC[C@H]2C[C@@H]1C2(C)C
inactive: [2] | [6] | [3] | [4]

NC(=O)OCC(COC(N)=O)c1ccccc1
inactive: [2] | [6] | [3] | [4] | [7] | [5]

C=CC(=O)OCCC(=O)O
inactive: [2] | [6] | [4] | [7] | [5]
active: [3] 43.2 µM

O=c1cc[nH]c(=S)[nH]1
inactive: [2] | [6] | [3] | [4] | [7]

Cc1cccc(N)n1
inactive: [2] | [3] | [4] | [7]

[Cl][Bi]([Cl])([c]1ccccc1)([c]1ccccc1)[c]1ccccc1
active: [6] 0.463 µM | [3] 0.999 µM | [7] 6.07 µM | [5] 5.11 µM
inactive: [2] | [4]

O=CN1CCCCC1
inactive: [2] | [3] | [4] | [7]

CCCCCCCCCCOS(=O)(=O)O
inactive: [6] | [4] | [7]
active: [3] 99.5 µM | [5] 27.6 µM

Cc1ccc(OC(=O)CC(C)C)cc1
inactive: [2] | [3] | [4]

CCCCCCCCCCCCCOP(=O)(O)O
inactive: [2] | [6] | [3] | [4] | [7]

O=c1[nH]c(=O)c2[nH]c(=O)[nH]c2[nH]1
inactive: [2] | [3] | [4] | [7] | [5]

FC(F)(F)C(=NOCC1OCCO1)c1ccc(Cl)cc1
inactive: [2] | [6] | [3] | [4] | [7] | [5]

C1CN(SSN2CCOCC2)CCO1
active: [3] 18.8 µM
inactive: [2] | [4] | [7]

CCOC(=O)CC(C(C)=O)C(C)=O
inactive: [2] | [6] | [3] | [4] | [7] | [5]

Nc1ccc(N=Nc2ccccc2)c(N)n1
active: [3] 15.3 µM | [4] 69.7 µM | [5] 44.6 µM
inactive: [7]

COC(=O)c1ccc2cc(C(=O)OC)ccc2c1
inactive: [2] | [6] | [3] | [4] | [7] | [5]

O=C1Nc2ccccc2C1(c1ccc(O)cc1)c1ccc(O)cc1
active: [3] 178 µM | [4] 22.4 µM
inactive: [2]
